Our source for the Potency and outcome values is PubChem BioAssay (Tox21).

Results filed as inconclusive are left out. Calls of active or inactive are those of the source. Unless noted, calls come from the whole dose curve; as a rule, active = well fitted curve in the direction sought with a large enough effect in the repeat runs; inconclusive = weak or mixed curves; inactive = no such curve, though single readings can be large; an effect the other way counts as inactive or inconclusive.

Experiment [1] can be described thus: qHTS assay to identify small molecule antagonists of the androgen receptor (AR) signaling pathway using the MDA cell line in the presence of 0.5 nM R1881 - cell viability counter screen (AID 1259242). Note: nearly all actives have a fitted effect of over 45% in size. The method, boiled down: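 Viability of MDA-kb2 cells was multiplexed with the luciferase AR readout; after 16 hr with compounds and R1881 at 0.5 nM final, CellTiter-Fluor fluorescence was recorded.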
Background: Quantitative high-throughput screening tests each substance at several concentrations.

In experiment [2] the target is Estrogen receptor (Homo sapiens) (UniProt P03372). The experiment is described as follows: qHTS assay to identify small molecule antagonists of the estrogen receptor alpha (ER-alpha) signaling pathway using the BG1 cell line in the presence of 0.1 nM 17-beta-estradiol (AID 1259244). Note: nearly all actives have a fitted effect of over 50% in size. The method, boiled down: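 Estradiol at 0.1 nM (final) stimulates the endogenous ER-alpha of VM7Luc4E2 cells carrying an ERE-driven luciferase; compounds are co-incubated 22 h at 37C and luciferase output quantified by luminescence.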
Chain of Estrogen receptor (Homo sapiens) (P03372 whole entry, looked up): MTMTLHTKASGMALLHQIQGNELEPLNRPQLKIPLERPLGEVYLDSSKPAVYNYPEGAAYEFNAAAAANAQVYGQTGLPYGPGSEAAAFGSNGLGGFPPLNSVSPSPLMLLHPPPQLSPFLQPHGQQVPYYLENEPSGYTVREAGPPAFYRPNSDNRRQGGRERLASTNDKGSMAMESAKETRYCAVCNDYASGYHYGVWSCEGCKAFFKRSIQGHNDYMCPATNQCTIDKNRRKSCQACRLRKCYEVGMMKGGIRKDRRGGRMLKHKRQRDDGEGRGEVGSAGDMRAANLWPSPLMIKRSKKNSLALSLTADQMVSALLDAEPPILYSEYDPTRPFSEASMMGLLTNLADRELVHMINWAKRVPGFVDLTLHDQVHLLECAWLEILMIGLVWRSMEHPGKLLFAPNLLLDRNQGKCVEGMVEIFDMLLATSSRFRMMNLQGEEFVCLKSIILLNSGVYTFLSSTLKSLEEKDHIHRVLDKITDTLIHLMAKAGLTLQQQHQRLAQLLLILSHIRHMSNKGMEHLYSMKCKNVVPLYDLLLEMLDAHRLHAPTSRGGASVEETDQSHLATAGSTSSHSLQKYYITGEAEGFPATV

Experiment [3] is described as follows: qHTS assay to identify small molecule phospholipidosis (PLD) inducers (AID 1259344; active = well fitted curve in the direction sought with a large enough effect; an effect the other way counts as inactive or inconclusive). In short, it runs like this:
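Fluorescent phospholipid staining (LipidTOX Red) measured by automated microscopy in fixed HepG2 cells after 24 h treatment; nuclei counterstained with Hoechst 33342; amiodarone as reference inducer.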

Experiment [4] is described as follows: qHTS assay to identify small molecule HDAC inhibitors (AID 1259364).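 Note: wild-type HCT-116 cells with endogenous class I/II HDAC activity; top concentration of the series differs between compounds; nearly all actives have a fitted effect of over 45% in size.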 In short, it runs like this: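 Read-out: luminescence of HDAC-Glo I/II reagent, 30 min RT, reflecting class I/II deacetylase activity in whole HCT-116 cells pre-exposed 2 h to DMSO-dissolved compounds.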
Experiment [5] is described as follows: qHTS assay to identify small molecule HDAC inhibitors - cell viability counter screen (AID 1259365). Note: series mostly up to about 92 µM; nearly all actives have a fitted effect of over 50% in size. The method, boiled down: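 Cytotoxicity was gauged in wild-type HCT-116 cells after a brief 2hr treatment with DMSO-dissolved compounds at 37C and 5% CO2, using CellTiter-Glo luminescence developed for 30min at room temperature.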
A short description of experiment [6]: qHTS assay to identify small molecule agonists of the sonic hedgehog signaling (Shh) pathway - cell viability counter screen (AID 1259366). Note: nearly all actives have a fitted effect of over 50% in size. The method, boiled down:
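Stable Gli1-Luc NIH/3T3 clone, 2,000 cells/well. Compound exposure 24hr at 37C. Read-out: CellTiter-Fluor fluorescence.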

Experiment [7] is described as follows: qHTS assay to identify small molecule agonists of the sonic hedgehog signaling (Shh) pathway (AID 1259368; calls by dose curve;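 note: NIH/3T3-derived 3T3Gli1-Luc cells carrying a stable Gli1-driven firefly luciferase reporter; series mostly up to about 92 µM; nearly all actives have a fitted effect of over 15% in size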). In short, it runs like this:
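A Gli1 transcriptional response element controlled firefly luciferase in 3T3Gli1-Luc cells. Compounds and a positive control were added 4 hr after plating, and cells were incubated a further 24 hr at 37 C before luminescence detection.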

Experiment [8] in a line: qHTS assay to identify small molecule antagonists of the sonic hedgehog signaling (Shh) pathway (AID 1259369; calls by dose curve; note: nearly all actives have a fitted effect of over 45% in size; note: potency is the fitted concentration of half-maximal effect). The method, boiled down: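 For antagonist detection, the reporter line received test compounds together with conditioned medium, incubated 24hr at 37 C, 5% CO2, then luminescence was recorded following 30min room-temperature luciferase reagent incubation.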
Experiment [9] concerns the target Estrogen receptor beta (Homo sapiens) (UniProt Q92731). The experiment in a line: qHTS assay to identify small molecule agonists of the estrogen receptor beta (ER-beta) signaling pathway (AID 1259377; active = well fitted activation curve with a large enough effect in the signal ratio in the repeat runs, not every such curve was filed as active; the % refers to the signal ratio). The method, boiled down: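 Measured by fluorescence intensity from a B/G FRET beta-lactamase substrate (2 h, room temperature) in ER-beta-UAS-bla HEK293T cells treated with DMSO-dissolved compounds for 16 hr at 37C and 5% CO2.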

Experiment [10] has the same target. The experiment is described as follows: qHTS assay to identify small molecule antagonists of the estrogen receptor beta (ER-beta) signaling pathway (AID 1259378; active = well fitted inhibition curve with a large enough effect in the signal ratio in the repeat runs, not every such curve was filed as active; the % refers to the signal ratio; note: potency is the fitted concentration of half-maximal effect). In short, it runs like this:
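Antagonist mode: compounds added to beta-lactamase reporter HEK293T ER-beta-UAS cells stimulated with E2 (1nM final), 16 hr at 37C. LiveBLAzer B/G FRET substrate, 2 hours room temperature, fluorescence read-out.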

The nature of experiment [11]: qHTS assay to identify small molecule agonists of the androgen receptor (AR) signaling pathway in the presence of an antagonist - cell viability counter screen (AID 1259379). Note: nearly all actives have a fitted effect of over 25% in size. Note: potency is the fitted concentration of half-maximal effect. In short, it runs like this:
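Seed MDA-kb2 at 3,000 cells/well; incubate 5 hr, 37C, 0% CO2. Add nilutamide to 3.0uM final, then pin compounds at 15 concentrations. Incubate 16 hr. Add CellTiter-Fluor at 15 hr, read fluorescence after 1 hr.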

Experiment [12] in a line: qHTS assay to identify small molecule antagonists of the estrogen receptor beta (ER-beta) signaling pathway - cell viability counter screen (AID 1259382).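 Note: HEK293T cells carrying ER-beta-UAS-bla reporter stimulated with estradiol; series mostly up to about 92 µM; nearly all actives have a fitted effect of over 55% in size.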 In short, it runs like this:
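In this multiplexed counter screen, cells were seeded at 2,000 per well in medium with 2% charcoal-stripped FBS and incubated 6 hr before compound and 1nM final E2 were added. Sixteen hours later, ATP-based luminescence reported viability.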

The target in experiment [13] is Estrogen receptor (Homo sapiens) (UniProt P03372). The experiment is described as follows: qHTS assay to identify small molecule agonists of the estrogen receptor alpha (ER-alpha) signaling pathway in the presence of an antagonist (AID 1259383; calls by dose curve; note: top concentration of the series differs between compounds; nearly all actives have a fitted effect of over 15% in size). In short, it runs like this:
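Stably transfected VM7Luc4E2 reporter cells, kept 5 days in charcoal-stripped serum, received ICI-182,780 at 10.0nM final before compound addition. Following 22hr incubation at 37C and 5% CO2, luciferase signal was read by luminescence.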

Experiment [14] in a line: qHTS assay to identify small molecule agonists or antagonists of the thyroid stimulating hormone receptor (TSHR) signaling pathway - wild type cell line counter screen (AID 1259384; calls by dose curve). In short, it runs like this: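 Counter screen in untransfected Hek293: compounds (15-point titration, triplicate) plus phosphodiesterase inhibitor Ro20-1724 added after 18 h plating; 30 min RT. Intracellular cAMP via competitive d2/cryptate immunoassay, 1 h incubation.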

Experiment [15] in a line: qHTS assay to identify small molecule agonists of the estrogen receptor alpha (ER-alpha) signaling pathway in the presence of an antagonist - cell viability counter screen (AID 1259386).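 Note: series mostly up to about 92 µM; cells exposed to compounds for 22 h at 37 °C before the viability read; nearly all actives have a fitted effect of over 30% in size.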 The method, boiled down:
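Viability counter screen using VM7Luc4E2 (full-length ER-alpha, four ERE-luciferase). The cells were treated with compounds alongside ICI-182,780 10.0nM for 22hr, and live-cell protease fluorescence was quantified with CellTiter-Fluor.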

A short description of experiment [16]: qHTS assay to identify small molecule antagonists of the sonic hedgehog signaling (Shh) pathway - cell viability counter screen (AID 1259367). Note: nearly all actives have a fitted effect of over 55% in size. The method, boiled down:
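Using CellTiter-Fluor, viability of Gli1-Luc reporter 3T3 cells is read by fluorescence in the wells used for the Shh luciferase assay. Treatment lasts 23 hr with conditioned medium, then reagent 1 hr at 37C.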

Experiment [17] can be described thus: qHTS assay to identify small molecule agonists of the estrogen receptor beta (ER-beta) signaling pathway - cell viability counter screen (AID 1259380). Note: nearly all actives have a fitted effect of over 30% in size. Note: potency is the fitted concentration of half-maximal effect. In short, it runs like this: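 CellTiter-Glo read, 30 min RT, same wells as bla assay; cells ER-beta-UAS-bla HEK293T; 16 hr compound, 37C; medium 2% charcoal-stripped FBS.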
Experiment [18] addresses Thyrotropin receptor (Homo sapiens) (UniProt P16473). The experiment in a line: qHTS assay to identify small molecule antagonists of the thyroid stimulating hormone receptor (TSHR) signaling pathway (AID 1259385; calls by dose curve; note: nearly all actives have a fitted effect of over 20% in size). In short, it runs like this: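 Antagonist mode: compound-treated TSHR-expressing HEK293 cells were stimulated with 1.5 ng/mL TSH (final) in presence of Ro20-1724 for 30 min at RT. HTRF cAMP detection after 1 h; each compound tested at 15 concentrations, triplicate.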

Chain of Thyrotropin receptor (Homo sapiens) (P16473 whole entry, looked up): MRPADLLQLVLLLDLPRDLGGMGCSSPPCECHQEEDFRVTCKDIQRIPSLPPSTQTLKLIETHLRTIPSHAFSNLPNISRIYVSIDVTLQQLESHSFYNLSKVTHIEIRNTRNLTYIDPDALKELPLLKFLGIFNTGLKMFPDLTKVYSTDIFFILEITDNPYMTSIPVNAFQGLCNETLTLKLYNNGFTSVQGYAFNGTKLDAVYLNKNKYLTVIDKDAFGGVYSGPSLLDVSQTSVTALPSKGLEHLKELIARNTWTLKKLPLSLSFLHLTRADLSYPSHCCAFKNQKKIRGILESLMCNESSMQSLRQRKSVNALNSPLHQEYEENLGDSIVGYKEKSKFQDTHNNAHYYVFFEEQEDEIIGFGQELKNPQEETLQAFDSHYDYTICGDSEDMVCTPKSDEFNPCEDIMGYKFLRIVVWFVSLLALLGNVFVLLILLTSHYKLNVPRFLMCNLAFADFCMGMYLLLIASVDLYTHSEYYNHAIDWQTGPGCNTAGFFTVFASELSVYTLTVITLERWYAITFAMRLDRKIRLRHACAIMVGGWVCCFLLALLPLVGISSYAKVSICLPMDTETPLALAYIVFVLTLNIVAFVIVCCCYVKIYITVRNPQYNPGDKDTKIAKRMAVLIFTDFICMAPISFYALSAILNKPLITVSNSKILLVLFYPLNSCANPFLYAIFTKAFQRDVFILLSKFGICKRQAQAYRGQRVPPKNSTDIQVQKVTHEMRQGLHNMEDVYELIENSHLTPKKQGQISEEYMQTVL
Chain of Estrogen receptor beta (Homo sapiens) (Q92731 whole entry, looked up): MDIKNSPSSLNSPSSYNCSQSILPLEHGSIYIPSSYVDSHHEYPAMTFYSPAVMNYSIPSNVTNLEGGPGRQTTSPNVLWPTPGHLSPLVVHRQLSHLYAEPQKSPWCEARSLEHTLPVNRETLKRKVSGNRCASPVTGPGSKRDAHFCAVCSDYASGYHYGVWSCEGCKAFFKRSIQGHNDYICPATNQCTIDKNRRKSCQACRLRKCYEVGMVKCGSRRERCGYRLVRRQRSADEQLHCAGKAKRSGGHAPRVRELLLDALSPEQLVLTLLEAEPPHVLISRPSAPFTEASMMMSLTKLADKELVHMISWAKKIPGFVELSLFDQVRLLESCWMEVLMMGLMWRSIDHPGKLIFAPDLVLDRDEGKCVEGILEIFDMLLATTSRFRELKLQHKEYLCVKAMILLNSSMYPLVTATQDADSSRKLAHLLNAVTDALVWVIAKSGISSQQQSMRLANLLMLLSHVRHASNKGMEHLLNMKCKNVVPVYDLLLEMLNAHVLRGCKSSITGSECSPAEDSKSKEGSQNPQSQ

Turning to `CC(=O)Oc1ccc(C2(c3ccc(OC(C)=O)cc3)Oc3ccccc3NC2=O)cc1`, the Potency result in experiment [1], in experiment [2], in experiment [3], in [4], in experiment [5] and in [6] was “inactive” throughout. Besides, the Potency result in experiment [7], in experiment [9], in experiment [11], in experiment [12], in experiment [13] and in experiment [15] was “inactive” in each case. In addition, the Potency in experiment [8] was 8.41 µM (active); in [10] it was 1.88 µM (active). For the same molecule, in experiment [14], the outcome was inactive.

For the molecule `Brc1ccccn1`, the Potency entry in experiment [1], in [2], in experiment [4], in [5], in experiment [6] and in experiment [16] was “inactive” throughout. In addition, the Potency entry in [7], in experiment [8], in experiment [9], in experiment [10], in experiment [11] and in [17] was “inactive” each time. The Potency result in experiment [13], in [18] and in experiment [15] was “inactive” in each case. For the same molecule, in experiment [14], the result was inactive.

As to `CN1CN(C)CN(C)C1`, the Potency entry in experiment [1], in experiment [2], in experiment [4], in [5], in [6] and in experiment [16] was “inactive” each time. For the same molecule, the Potency result in [7], in experiment [8], in experiment [9], in [11], in experiment [17] and in experiment [12] was “inactive” throughout. For the same molecule, the Potency entry in experiment [13], in [18] and in experiment [15] was “inactive” throughout. In [14], the molecule was classed as inactive.

Consider `CCCCCCCC/C=C/CCCOC(C)=O`, for which the Potency entry in experiment [1], in experiment [2], in experiment [4], in experiment [5], in [6] and in experiment [16] was “inactive” in each case. In addition, the Potency result in experiment [7], in [10], in [11], in experiment [17], in experiment [13] and in experiment [18] was “inactive” throughout. The Potency result in experiment [15] was “inactive”. In addition, the Potency in experiment [8] was 48.6 µM (active). Also, in experiment [14], the molecule was called inactive.

For `CC(C)=C1CC[C@@H](C)CC1=O`, the Potency entry in experiment [1], in [2], in [4], in [5], in experiment [6] and in experiment [16] was “inactive” in each case. The Potency entry in experiment [7], in [8], in experiment [9], in experiment [10], in experiment [11] and in experiment [17] was “inactive” each time. The Potency result in experiment [12], in [13], in experiment [18] and in experiment [15] was “inactive” each time. The result in experiment [14] was inactive.

`CCN(CC)CCCN(c1ccccc1)C1Cc2ccccc2C1`: the Potency entry in experiment [1], in experiment [2], in [4], in experiment [5], in experiment [6] and in [16] was “inactive” each time. Further, the Potency entry in experiment [7], in experiment [9], in experiment [13], in experiment [18] and in [15] was “inactive” each time. For the same molecule, the Potency was 15 µM (active) in experiment [8], 29.8 µM (active) in experiment [11] and 11.9 µM (active) in experiment [17]. For the same molecule, the result in experiment [14] was inactive.

In the case of `CC1(C)C(=O)N(CO)C(=O)N1CO`, the Potency result in [1], in experiment [2], in experiment [4], in [5], in [6] and in experiment [16] was “inactive” throughout. In addition, the Potency result in experiment [7], in [8], in [9], in experiment [10], in experiment [11] and in [17] was “inactive” each time. The Potency entry in experiment [12], in experiment [18] and in experiment [15] was “inactive” each time. Besides, in experiment [14], the molecule was called inactive.
